The values below come from PubChem BioAssay (NCI).

About 83,000 compounds went through this panel and 20% of them were active in at least one assay; those are over-represented in the sample as a whole.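 Single-dose data. Exposure time 48 hours. Values below 10 considered active.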 Unmarked numbers belong to inactive results. Calls of active or inactive are those of the source.

What all share (experiment): NCI-60 one-dose screen, 48 h (100 = growth as untreated, 0 = no growth, -100 = all killed)
Holding throughout (details): 10 µM unless noted

Test [1] concerns EKVX NSCLC.
Test [2] has as its system SN12C renal.
Test [3] concerns UO-31 renal.
Test [4] concerns TK-10 renal.
In test [5] the test system is ACHN renal.
The subject of test [6] is CAKI-1 renal.
The subject of test [7] is A498 renal.
In test [8] the test system is CCRF-CEM leukemia.
The subject of test [9] is MOLT-4 leukemia.
Test [10] has as its system SR leukemia.
Test [11] deals with RPMI-8226 leukemia.
In test [12] the test system is OVCAR-8 ovarian.
Test [13] has as its system OVCAR-5 ovarian.
Test [14] relates to OVCAR-4 ovarian.
For test [15], the system named is SK-OV-3 ovarian.
The subject of test [16] is IGROV1 ovarian.
Test [17] deals with OVCAR-3 ovarian.
Test [18] deals with HS 578T breast.
The subject of test [19] is NCI/ADR-RES ovarian.
The test system of test [20] is T-47D breast.

Regarding `Cc1c(NC(=O)CSc2nc3sc4c(c3c(=O)n2-c2ccc(Cl)cc2)CCCC4)c(=O)n(-c2ccccc2)n1C`, the growth in [1] is 97.3%; in test [2], 88.9%; in [3], 72.8%; in test [4], 109%; in test [5] it was 90.8%; in [6] it was 65.1%. In addition, the growth was 62.6% in [7]; 98.2% in [8]; 71.3% in test [9]; 86.1% in test [10]; 86.7% in test [11]; 97.1% in [12]. For the same compound, the growth in [13] is 99.6%; in test [14] it was 91.9%; in test [15] it was 93.8%; in test [16], 84.9%; in test [17] it was 100%; in test [18] it was 88.3%. Further, the growth is 101% in test [19] and 90.1% in [20].
In the case of `CC(=O)c1ccc(Nc2nc(SC(C)C)nc(-c3ccccc3)c2C#N)cc1`, the growth in [1] was 111%; in [2], 97%; in test [3] it was 82.1%; in test [4] it was 101%; in test [5], 86.2%; in test [6], 88%. Besides, the growth in test [7] was 42.3%; in test [8] it was 96.1%; in test [9], 96.4%; in test [10], 91.5%; in test [11] it was 95%; in [12] it was 95.7%. Further, the growth in test [13] was 100%; in [14] it was 94.9%; in test [15], 103%; in test [16], 89.7%; in test [19], 92%; in test [20], 81%.
For the compound `O=C1[C@H]2Cc3c([nH]c4ccccc34)[C@@H](c3ccc(Br)cc3)N2C(=O)CN1C1CCN(Cc2ccccc2)CC1`, the growth was 35.5% in [1]; 12.9% in test [2]; 38.5% in test [3]; 64.3% in test [4]; 30.6% in [5]; 44.9% in [6]. The growth in [7] is 61%; in [8], 15.5%; in [9] it was 12.7%; in [10] it was -10.6% (active); in [11], 3.9% (active); in test [12] it was 41.6%. Besides, the growth in test [13] was 65%; in test [14] it was 48.3%; in [16], 18.7%; in test [17], 68.1%; in [18], 36.7%; in test [20], 19.3%.
For the compound `COc1cccc(N2CCN(c3ncnc4c3[nH]c3ccc(F)cc34)C[C@@H]2C)c1`, the growth in test [1] was -0.593% (active); in [2], -28.2% (active); in test [3] it was -98.8% (active); in test [4], -31.6% (active); in [5], -12.9% (active); in [6], -28.6% (active). Also, the growth in test [7] was -23.1% (active); in test [8] it was -16.1% (active); in test [9], -42% (active); in test [10], -22.8% (active); in test [11], -34.7% (active); in test [12], -96.7% (active). In addition, the growth was 0.0989% (active) in test [13]; -56.5% (active) in test [14]; -3.28% (active) in test [15]; -30.2% (active) in [16]; -7.65% (active) in test [17]; -18.7% (active) in test [18]. Also, the growth is 7.77% (active) in test [19] and -52.6% (active) in [20].
As to `CC(C)(C)OC(=O)N1C(=O)c2c(c3c4ccccc4[nH]c3c3ccc4ccccc4c23)C1=O`, the growth in test [1] was 67.7%; in [2], 52.6%; in [3], 40.4%; in test [4] it was 36.8%; in test [5], 34.5%; in [6], 26%. The growth was -2.67% (active) in test [7]; 44.4% in test [8]; 38.2% in [9]; 23% in test [10]; 45.4% in test [11]; 60.7% in test [12]. In addition, the growth in test [13] is 63.8%; in test [14], 77.4%; in test [15], 45.7%; in [16], 52.7%; in [18] it was 49.7%; in test [19] it was 75.5%. Moreover, the growth in [20] is 32.6%.
Take `Nc1cc(-c2c[nH]c3ccc(Cl)cc23)nc2cc(-c3c[nH]c4ccc(Cl)cc34)nn12`: the growth in test [1] was 54.4%; in test [2], 70.8%; in [3], 61.3%; in [4], 66.2%; in [5], 24.3%; in test [6] it was 35.6%. Besides, the growth in test [7] was 32.2%; in [8] it was 42%; in test [9], 33.3%; in test [10] it was 10.1%; in [11], 59.4%; in test [12], 70.7%. In addition, the growth in test [13] was 59.7%; in [14] it was 58.6%; in test [15] it was 119%; in [16], 41.7%; in [17], 75.9%; in test [19] it was 60.4%. Moreover, the growth in test [20] is 51.6%.
Turning to `N[C@@H](Cc1cn(-c2c3ccccc3nc3ccccc23)nn1)C(=O)O`, the growth was 101% in test [1]; 98.2% in test [2]; 89.6% in test [3]; 140% in test [4]; 93.5% in [5]; 93.8% in test [6]. Moreover, the growth in test [7] was 102%; in test [8], 97.3%; in [9], 99.1%; in [10] it was 86%; in test [11], 99.9%; in test [12] it was 103%. For the same compound, the growth in test [13] was 99.2%; in test [14] it was 101%; in test [15], 87.7%; in [16], 97.5%; in test [19], 105%; in test [20], 96.2%.
Consider `CNC(=O)c1cc(-c2ccc(NC(=O)Nc3ccc(N4CCN(C)CC4)c(C(F)(F)F)c3)cc2)nc2cccnc12`, for which the growth in [1] is -74% (active); in test [2], -73.4% (active); in test [3] it was -81% (active); in [4], -89.1% (active); in [5], -94.6% (active); in test [6] it was -80.4% (active). Moreover, the growth is 40.9% in test [7]; -15.1% (active) in test [8]; -30.5% (active) in test [9]; -45.4% (active) in [10]; -35.8% (active) in test [11]; -84% (active) in test [12]. Also, the growth in [13] was -88.6% (active); in [14] it was -82.4% (active); in test [15], 59.7%; in test [16], -83.9% (active); in test [18], -55.7% (active); in test [19], -21.6% (active). Further, in test [20], the growth is -18.8% (active).
